Results on 29 compounds are retold here after PubChem BioAssay AID602410 (Johns Hopkins Ion Channel Center, 2012).

Each structure is given as a SMILES string. Among all 340,000 compounds or so, about 2,800 (0.82%) were called active.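 How the source made its calls: active means B-score under library mean minus 4 SD, starting fluorescence ratio at most library mean plus 5 SD; inactive means the rest.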 What follows is part of a selection rich in actives, with near analogues and random picks from the rest.

The target in the test is Potassium channel subfamily K member 3 (Homo sapiens) (UniProt O14649). The test is described as follows: human KCNK3 channel inhibitors, primary screen, CHO cells, FluxOR thallium flux, B-score (AID 602410).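 On B-score: more negative B-score means stronger inhibition of thallium flux through KCNK3.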 To be noted: FluxOR fluorescence, at 10 µM; active compounds read low.
Chain of Potassium channel subfamily K member 3 (Homo sapiens) (O14649 whole entry, looked up): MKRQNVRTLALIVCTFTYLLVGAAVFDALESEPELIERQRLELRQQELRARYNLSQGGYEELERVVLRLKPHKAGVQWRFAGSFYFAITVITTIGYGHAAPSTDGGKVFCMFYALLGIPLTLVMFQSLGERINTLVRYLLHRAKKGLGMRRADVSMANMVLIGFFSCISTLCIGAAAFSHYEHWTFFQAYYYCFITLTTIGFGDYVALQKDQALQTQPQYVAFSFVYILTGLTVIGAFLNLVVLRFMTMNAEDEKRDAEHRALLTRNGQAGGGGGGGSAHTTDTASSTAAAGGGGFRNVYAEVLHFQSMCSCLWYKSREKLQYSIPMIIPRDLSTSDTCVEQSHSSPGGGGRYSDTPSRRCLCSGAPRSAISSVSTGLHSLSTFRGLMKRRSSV
With `COC(=O)c1ccc(C)c(NC(=O)C2CC(=O)N(C3CCCC(C)C3C)C2)c1` (centres undefined), the B-score result is “inactive”.
As to `Cc1ccccc1NC(=S)NNC(=O)c1cccc(Br)c1`, the B-score entry is “inactive”.
The value for `COC(=O)c1ccc(CN2C(=O)NC(c3ccccc3)(c3ccccc3)C2=O)o1` was “inactive”.
Regarding `COc1ccc(S(=O)(=O)NCCOc2ccccc2)cc1F`, the B-score entry was “inactive”.
For `Cc1cc(C)c(C#N)c(SCc2ccc3c(c2)OCO3)n1`, the B-score was -11.2 (active).
On to `COc1ccc(NC(=O)c2cc3nc(-c4ccccc4)cc(C)n3n2)cc1OC`, for which the B-score entry is “inactive”.
`CCCCNC(=O)C1(O)c2ccccc2NC(=O)N1c1ccc(Cl)cc1` (centres undefined): the B-score result was “inactive”.
Next, `COc1ccc(Nc2ncnc3ccc(Br)cc23)c(OC)c1`: “inactive”.
Next, `Cc1ccc(C(=O)Nc2ccc3c(c2)OCCO3)cc1S(=O)(=O)N1CCOCC1`: “inactive”.
The value for `CN(C)CCCN1C(=O)CSC1c1ccc([N+](=O)[O-])cc1` (centres undefined) was “inactive”; that for `O=Cc1c(Cl)cccc1Cl` was “inactive”; that for `O=C(Nn1c(SCc2ccc([N+](=O)[O-])cc2)nc2ccccc2c1=O)c1ccc(F)cc1` was -9.24 (active).
Consider `CC(=O)NCCC(=O)Nc1cc(S(=O)(=O)N2CCCCC2)ccc1Oc1cccc(C)c1`, for which the B-score entry was “inactive”.
Next, `COC(=O)c1ccc(COC(=O)C2CCN(S(=O)(=O)c3c(Cl)cccc3Cl)CC2)o1`: -10.8 (active); `CCN1CCN(C(=O)N[C@@H](C(=O)N[C@@H]2C(=O)N3C(C(=O)O)=C(CSc4nnnn4C)CS[C@H]23)c2ccc(O)cc2)C(=O)C1=O`: “inactive”.
For the compound `Cc1noc(C)c1S(=O)(=O)N(CC(=O)Nc1ccc2c(c1)OCCO2)c1ccc(C(C)C)cc1`, the B-score result is “inactive”.
Turning to `CCCCCCCCn1c2c(c(=N)c3c1CCC3)CCCC2`, the B-score is -9.82 (active).
Take `CCCOc1ccc2c3c(c(=O)oc2c1OCCC)CCC3`: the B-score was -11.4 (active).
In the case of `O=C1c2ccccc2C(O)N1Cc1ccccc1Cl` (centres undefined), the B-score result was “inactive”.
Next, `Cc1cccc(C2c3c(n(C)c(=O)n(C)c3=O)N=C3c4ccccc4C(=O)C32)c1` (centres undefined): “inactive”; `CC[C@]1(C(=O)OC)[C@H]2C(=O)N(Cc3ccccc3)C(=O)[C@H]2[C@H]2CN=C(SCc3ccc(C#N)cc3)N21`: “inactive”; `CCOC(=O)C1=C(CN2CCc3ccccc32)NC(=O)NC1c1cc(C)ccc1C` (centres undefined): “inactive”.
The value for `COc1ccc(CC(=O)N[C@@H](CCSC)c2nc3ccccc3[nH]2)cc1` was “inactive”; that for `O=C1c2ccccc2C(Nc2ccc3c(c2)OCCO3)N1Cc1ccco1` (centres undefined) was “inactive”; that for `Cc1nc2nc[nH]n2c(=O)c1NC(=O)c1cccc(OCC(C)C)c1` was “inactive”.
The value for `CN1CCc2ccccc2C1Cc1ccccc1NC(=O)c1sc2ccccc2c1Cl` (centres undefined) was -9.31 (active).
As for `Cc1cc(C)c(NC(=O)C[N+](C)(C)CC(O)COc2cccc3ccccc23)c(C)c1` (centres undefined), the B-score result was “inactive”.
As to `Cc1cc(OCC(=O)Nc2c(C)n(C)n(-c3ccccc3)c2=O)ccc1[N+](=O)[O-]`, the B-score entry is “inactive”.
The value for `O=C(O)c1ccccc1C(=O)NC1=NN(c2ccccc2)CC1` was “inactive”.
